Pf growth 96h – P. falciparum growth inhibition at 96 hours; actives 6.9% (n = 320,000); P. falciparum luciferase reporter growth, 96 h; Potency, µM (titrated, usually from 28.7 µM), inactives show at the highest dose activity change, negative = inhibition, hits mostly inhibitors; active means well fitted inhibition curve with a large enough effect; inconclusive means small, poorly fitted or top-dose-only effect, or another doubt; inactive means no such curve, though single readings can be large or run the other way; further: on the % scale 0 is the no-effect control and ±100 the full control effect
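Compounds incubated with erythrocytes infected by luciferase-expressing P. falciparum (2% hematocrit, 0.05% parasitemia final) for 96 hours, 37 C in 5% CO2. Growth inhibition scored as decreased luciferase luminescence.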
Pf growth 48h – P. falciparum growth inhibition at 48 hours (one generation). P. falciparum luciferase growth in erythrocytes, 48 h. Potency, µM (series often up to 28.7 µM), inactives show top-dose activity change, negative = inhibition, most hits filed as inhibitors. actives 5.9% (n = 310,000). AID 504832; active means well fitted inhibition curve with a large enough effect; inconclusive means small, poorly fitted or top-dose-only effect, or another doubt; inactive means no such curve, though single readings can be large or run the other way; further: on the % scale 0 is the no-effect control and ±100 the full control effect
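Luciferase-expressing P. falciparum in infected erythrocytes (2% hematocrit, 0.1% parasitemia final) in RPMI 1640/0.5% Albumax were exposed to compound for 48 hours at 37 C, 5% CO2; growth read as luminescence.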
NS1 inh – blocks influenza NS1 protein function. Potency, µM (series often up to 46.1 µM), without a hit: at the highest dose activity, positive = more growth. actives 0.4% (n = 270,000). AID 2326; further: actives are rising curves; nearly all actives have a fitted effect of over 50% in size
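Compounds were scored for reversing the slow growth caused by influenza A NS1 in S. cerevisiae, measured by optical density at 600 nm. Assay medium contained 2% galactose at pH 6.0; NS1-free yeast of the same strain were the positive control.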
SARS PLP yeast – blocks SARS-CoV papain-like protease in a yeast assay. S. cerevisiae expressing SARS-CoV PLpro, growth rescue. Potency, µM (highest dose often 32.9 µM), without a hit: top-dose activity, positive = growth rescue, most hits filed as activators. actives 0.19% (n = 330,000). AID 485353; further: 0% is about no effect; nearly all actives have a fitted effect of over 55% in size
The depositor's hits bear a star; ? = inconclusive; . = no result shown; ! = not confirmed by another sample; [ ] = remark or other dose. The list is not random: actives were taken first. Their share in the collection is about 10%. Unless noted, the call rests on the fitted dose curve. Potency means the concentration at half of the fitted maximal effect.

SMILES	Pf growth 96h	Pf growth 48h	NS1 inh	SARS PLP yeast
O=C1Oc2ccccc2C(=O)C1C(CC(O)c1ccc(-c2ccc(Br)cc2)cc1)c1ccccc1 (stereo not drawn)	-25%	-3%	.	.
COc1ccc(NC(=O)c2cncc(Br)c2)c(S(=O)(=O)N2CCOCC2)c1	10µM*	?	0%	-1%
COc1ccc(OCc2nn3c(-c4ccco4)nnc3s2)cc1	.	-28%	-65%	-3%
COc1ccccc1OCCNC(=O)Cc1ccc(S(=O)(=O)N2CCOCC2)s1	14%	?	.	3%
CC(C)c1ccc(C2(C)NC(=O)N(CC(=O)N3CCN(C(=O)c4cccs4)CC3)C2=O)cc1 (stereo not drawn)	?	-28%	.	6%
O=S(=O)(c1ccc2oc(=S)[nH]c2c1)N1CCOCC1	8.3µM*	?	.	2%
Cc1cccc(-n2c(C)cc(/C=N\NC(=O)c3ccco3)c2C)c1	13%	8.3µM*	-2%	0%
Cc1[nH]c2ccccc2c1-c1cc(-c2cc(-c3c(C)[nH]c4ccccc34)nc(N)n2)nc(N)n1	.	.	-3%	.
COC(=O)c1c(NC(=O)Cc2ccc(OC)c(S(=O)(=O)N3CCOCC3)c2)sc(C)c1C	?	13µM*	.	0%
CCOc1cc(/C=N\Nc2ncc(F)c(N3CCOCC3)n2)ccc1Oc1nc(Cl)ncc1F	1.9µM*	1.7µM*	6%	2%
Cc1cccc(OCC(=O)NC2CCCCCC2)c1C	?	-13%	10%	2%
Cc1ccccc1NC(=O)c1ccc(F)c(S(=O)(=O)N2CCN(c3ccccn3)CC2)c1	.	13µM*	-5%	?
CCCCCCOC(=O)Cc1c(C)nc(-c2ccccc2)[nH]c1=O	?	2.3µM*	4%	2%
CN(C)C(=O)Oc1cccc([N+](C)(C)C)c1	4.1µM*!	?	0%	1%
CN(Cc1ccccc1Cl)C(=O)C1CC(=O)N(c2ccc3c(c2)OCCO3)C1 (stereo not drawn)	4%	-13%	.	2%
COc1ccc(C(=O)NC2CCSc3ccccc32)cc1S(=O)(=O)N1CCOCC1 (stereo not drawn)	?	12µM*	.	-2%
CCCNC(=O)N1[C@H]2CC[C@@H]1C(C(=O)OC)=C(c1ccc(-c3ccccc3)c(F)c1)C2	?	9.3µM*	.	3%
COc1ccc(C(=O)/C=C/C(=O)N(Cc2ccc(F)cc2)C(C(=O)NC2CCCCC2)c2ccncc2)c(O)c1 (stereo not drawn)	-24%	5.2µM*	2%	-27%
CC(C)Cc1nc2oc3c(NCC4CCCO4)ncnc3c2c2c1CCC2 (stereo not drawn)	4.7µM*	?	-31%	-2%
CCOc1cc(CNn2cnnc2)cc(Br)c1OCC(=O)NC1CCCCC1	9.3µM*	?	6%	13%
O=C1c2ccccc2C(=O)N1Cc1cccnc1	173%	20%	4%	1%
COc1ccc(C2c3ccc4ccccc4c3Oc3ncn(CCCO)c(=N)c32)cc1OC (stereo not drawn)	1.9µM*	?	3%	0%
O=C(Cc1ccc(S(=O)(=O)N2CCOCC2)s1)Nc1cc(Cl)ccc1Cl	?	13µM*	.	0%
Cc1cc(=O)oc2c(C)c(OCC(=O)N(C)C)ccc12	?	23%	3%	-1%
C=CCN1C(=O)c2ccccc2Sc2ccc(C(=O)NCCC)cc21	8%	-30%	-8%	-4%
SMILES	Pf growth 96h	Pf growth 48h	NS1 inh	SARS PLP yeast
Cc1cn(-c2ccccc2)c(C)c1/C=N\Nc1nc(N2CCOCC2)nc(N2CCOCC2)n1	6%	8.3µM*	12%	-1%
CCOc1ccc(Br)cc1S(=O)(=O)NC1=NCCCCC1	.	.	.	0%
Cc1ccc(NC(=O)CN2C(=O)N/C(=C/c3ccc(C)s3)C2=O)cc1	?	18%	5%	16%
Cc1ccc(NC(=O)c2cc(S(=O)(=O)N3CCc4ccccc43)cn2C)cc1	?	?	8%	2%
O=P(Oc1ccccc1)(Oc1ccccc1)C(Nc1ccccc1)c1ccccc1 (stereo not drawn)	1.7µM*	?	2%	-20%
CCOC(=O)c1ccc(NC(c2ccc(N(C)C)cc2)P(=O)(OC(C)C)OC(C)C)cc1 (stereo not drawn)	23%	13µM*	-13%	-4%
Cc1nnsc1C(=O)Nc1ccccc1	10µM*	-5%	4%	2%
COc1ccc(C(CNc2nc(-c3cccnc3)nc3ccccc23)N(C)C)cc1 (stereo not drawn)	?	?	-2%	-2%
COc1ccc(C2c3ccc4ccccc4c3Oc3ncn(CCCO)c(=N)c32)cc1 (stereo not drawn)	?	5.2µM*	?	-16%
Cn1cc(S(=O)(=O)N2CCc3ccccc32)cc1C(=O)Nc1ccc(Cl)cc1	33%	13µM*	24%	3%
CCCN(CC(=O)Nc1ccccc1OC)C(=O)Cc1ccc2c(c1)CCC2	?	10µM*	.	-6%
COc1ccc(C2c3ccc4ccccc4c3Oc3ncn(CCO)c(=N)c32)cc1 (stereo not drawn)	0%	?	3%	-3%
CCOc1ccc(OCC)c(NC(=O)c2nnn(CC(=O)Nc3cc(C)cc(C)c3)c2N)c1	?	-1%	7%	25%
C=C1CCN([C@@H](C)C(=O)NCc2ccc(Cl)cc2)S(=O)(=O)c2ccccc21	?	?	0%	-2%
CCCN(CC(=O)Nc1ccc(F)c(F)c1F)C(=O)Cc1ccc(S(=O)(=O)N2CCOCC2)s1	?	12µM*	.	0%
COc1cc(NC(=O)c2cc(S(=O)(=O)N3CCc4ccccc43)cn2C)cc(OC)c1OC	2%	12µM*	-20%	0%
COCCN(C(=O)COC(=O)c1cc(C)oc1C)c1c(N)n(Cc2ccccc2)c(=O)[nH]c1=O	8%	?	.	-6%
Cc1ccc2c(c1)C1CN(C)CCC1N2C(=O)c1cccs1 (stereo not drawn)	8%	?	-2%	1%
CCOc1ccccc1NC(=O)COC(=O)c1cccc(-c2ccc(OC(C)=O)cc2)c1	9.3µM*	9.3µM*	3%	10%
CCOc1cc(CNc2ccc(Br)cc2)cc(Br)c1OCC(=O)NC(C)(C)C	.	?	-18%	-6%
O=c1[nH]c2ccc(S(=O)(=O)N3CCCCC3)cc2o1	10µM*	8%	-10%	-5%
O=C(Nc1ccc(Br)cc1)c1ccc(F)c(S(=O)(=O)N2CCN(c3ccccn3)CC2)c1	-3%	?	.	1%
CCC(Sc1nc(N)cc(N)n1)C(=O)O (stereo not drawn)	3.3µM*	.	11%	2%
c1ccc(CCC2CCCCN2Cc2nc(-c3ccc4c(c3)OCO4)no2)nc1 (stereo not drawn)	5%	0%	-11%	-1%
CCc1ccc2c(CN3CC=C(c4ccccc4)CC3)cc(=O)oc2c1	?	?	5%	8%
CC(C)CCNC(=O)c1cc(S(=O)(=O)N2CCc3ccccc32)cn1C	1.2µM*	-3%	7%	2%

Screening data (PubChem BioAssay)
